From PubChem BioAssay
GPR151 ag: activators of human GPR151, primary screen, cell-based, PathHunter beta-arrestin, luminescence | G-protein coupled receptor 151 (Homo sapiens), Q8TDV0 | PathHunter beta-arrestin GPR151 cells | activation, % at 11.2 µM | 1% of 650,000 active | AID 1508602, 2020; in the data active = activation above about 4.9%
TEAD-YAP inh: TEAD-YAP interaction inhibition, primary screen, TEAD-YAP interaction inhibitor project, luminescence, HEK-TIYL cells | 1.4% of 640,000 active | inhibition, % at 9.12 µM | TEAD-Gal4/YAP UAS-luciferase luminescence | AID 1259422, 2018; in the data active = inhibition above about 32%
MITF primary: MITF inhibitors, primary screen, biochemical, AlphaScreen, human. AlphaScreen MITF homodimerization, bead proximity signal. inhibition, % at 2.6 µM. 0.91% of 650,000 active; in the data active = inhibition above about 50%
Target sequence (O75030 whole entry, looked up): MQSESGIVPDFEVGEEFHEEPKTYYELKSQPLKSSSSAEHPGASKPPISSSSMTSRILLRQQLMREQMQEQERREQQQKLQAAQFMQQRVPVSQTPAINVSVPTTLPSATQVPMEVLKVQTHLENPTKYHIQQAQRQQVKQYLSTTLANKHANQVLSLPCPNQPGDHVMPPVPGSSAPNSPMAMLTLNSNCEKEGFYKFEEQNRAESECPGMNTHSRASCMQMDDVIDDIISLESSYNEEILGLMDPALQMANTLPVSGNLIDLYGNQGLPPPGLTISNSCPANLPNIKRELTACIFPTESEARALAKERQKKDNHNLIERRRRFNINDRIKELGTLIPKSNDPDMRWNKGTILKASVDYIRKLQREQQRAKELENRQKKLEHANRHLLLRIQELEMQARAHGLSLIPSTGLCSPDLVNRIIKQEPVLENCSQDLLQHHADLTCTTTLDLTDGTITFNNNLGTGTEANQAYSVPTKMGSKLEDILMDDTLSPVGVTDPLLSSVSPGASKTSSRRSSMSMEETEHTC
FBW7 activator: FBW7 E3 ligase activators, primary screen, biochemical, AlphaScreen, human | F-box/WD repeat-containing protein 7 (Homo sapiens), Q969H0 | AlphaScreen FBW7–phospho-cyclin E peptide binding, activator screen | normalized activity (activation), % at 26.1 µM | 0.13% of 650,000 active | AID 1259310, 2017; in the data active = normalized activity above about 1.9%;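 note: purified mutant Fbw7 with reduced substrate affinity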
MITF confirm: MITF inhibitors, retest of hits, confirmation, biochemical, AlphaScreen, triplicate; AlphaScreen MITF homodimerization, biotin/His-MITF beads; 16% of 4,700 active; inhibition, % at 2.6 µM; AID 1259372, 2018; shares compounds with MITF primary;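 active = inhibition above a cutoff derived from the DMSO control wells, cut at about 28% in these data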;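 note: inhibitors lower the bead chemiluminescence by keeping MITF from dimerizing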
AS interf DR: AlphaScreen optical interference compounds, dose response, counter-screen, biochemical, HTS. shares compounds with MITF primary. AlphaScreen optical interference counterscreen, cell-free. IC50, µM. 6% of 480 active; call rule not given here
AS interf ctr: AlphaScreen optical interference compounds, counter-screen for MITF inhibitor project, biochemical, triplicate; AID 1259376, 2018; shares compounds with MITF primary; inhibition, % at 2.6 µM; LysRS AlphaScreen counterscreen, signal interference; 7.6% of 4,700 active;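 active = inhibition above a cutoff derived from the DMSO control wells, cut at about 30% in these data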
Hits are given with their value; - = inactive; . = not tested or not shown. This is a sample that favours compounds with a hit; in the whole collection about 3.5% have one here.

SMILES | GPR151 ag | TEAD-YAP inh | MITF primary | FBW7 activator | MITF confirm | AS interf ctr | others
O=C1/C(=C/c2cccnc2)CCCC/C1=C\c1cccnc1 | - | - | - | - | . | .
CCOc1ccc(NC(=O)CSc2nc3cc(C(=O)NCc4ccco4)ccc3c(=O)n2Cc2ccco2)cc1 | - | - | - | - | . | .
COc1ccc(S(=O)(=O)N2CCn3cccc3C2c2ccccc2F)cc1C (stereo not given) | - | - | 58.3 | - | - | -
Cc1nnc2n1NC(c1ccc(F)cc1)C(C(=O)Nc1ccc(Cl)cc1)S2 (stereo not given) | - | - | - | - | . | .
CCN(CC)CC(O)COc1cc(C)ccc1C(C)C (stereo not given) | - | - | - | - | . | .
CC(C)(C)c1ccc(OCCn2cncn2)c(Cl)c1 | - | - | 58 | - | 32 | - | AS interf DR=-
CC(=O)Nc1ccc(C2C3=C(COC3=O)Nc3cc4c(cc32)OCO4)cc1 (stereo not given) | - | - | - | - | . | .
COc1cc(CN(C)CCc2ccccn2)cc(OC)c1OC | - | - | 74 | - | - | -
CCCCN1COc2c(cc(Cl)c3cccnc23)C1 | - | 41 | 78 | - | 73 | 100
O=C(Nc1nc2c(s1)CCC2C(=O)NCCCc1ccccc1)c1ccc(F)cc1 (stereo not given) | - | - | 80.2 | - | - | -
CCOC(=O)c1ccccc1NC(=O)CSc1ccc(-c2ccco2)nn1 | - | - | - | - | . | .
CC(=O)CC(=O)Nc1ccc(F)cc1 | - | - | - | - | . | .
COCCCNC(=O)C1CCN(S(=O)(=O)c2ccc(Br)cc2)CC1 | - | - | - | - | . | .
Brc1ccc(CN2CCN(Cc3ccccc3)CC2)o1 | - | - | 55.5 | - | - | -
C=CCc1cccc(Cl)c1OCCCNCCN1CCOCC1 | - | - | 56.3 | - | - | -
O=C(O)c1ccccc1NC(=O)C1CC=CCC1C(=O)O (stereo not given) | - | - | - | - | . | .
Cc1cccn2cc(CN3CCCc4ccccc43)nc12 | - | - | 55 | - | - | -
COc1ccc(CN2CCN(S(=O)(=O)c3ccc([N+](=O)[O-])cc3)CC2)cc1 | - | - | 52.6 | - | - | -
O=C1N[C@H](C(=O)NCCN2Cc3ccccc3OC(c3ccsc3)C2)CS1 (stereo not given in full) | - | - | - | - | . | .
CCC1CCCCN1C(=O)Cn1nc([N+](=O)[O-])cc1C (stereo not given) | - | - | 90.9 | - | - | -
COc1cccc(NC(=O)CN(CCc2ccccc2)S(=O)(=O)c2ccc(Br)cc2)c1 | - | - | - | - | . | .
Cc1c(Cl)ccc(OCCN2CCNCC2)c1C | - | - | - | - | . | .
COc1cccc(CN2CCC(N3CCN(c4ccccc4F)CC3)CC2)c1 | - | - | 73 | - | - | -
COc1ccc(C(=O)NCc2nnc(SCC(=O)N3N=C(c4ccc(Br)cc4)CC3c3ccc(C)cc3)n2C)cc1 (stereo not given) | - | - | - | - | . | .
O=[N+]([O-])c1ccc(S(=O)(=O)N2CCN(Cc3cccc(Br)c3)CC2)cc1 | - | - | 76.6 | - | - | -
SMILES | GPR151 ag | TEAD-YAP inh | MITF primary | FBW7 activator | MITF confirm | AS interf ctr | others
CC(C)CC(c1nnnn1CC1CCCO1)N1CCN(c2cccc(Cl)c2)CC1 (stereo not given) | - | - | 84.3 | - | - | -
COc1ccc(-c2ncc(C)c(NCc3ccccc3)n2)cc1 | - | - | - | - | . | .
COc1cccc(OC)c1C(=O)NCc1nc(-c2ccc(C)cc2)no1 | - | - | - | - | . | .
O=C(NCc1cccs1)C1CC12CCN(C(=O)Cc1ccc(-c3ccccc3)cc1)CC2 (stereo not given) | - | - | - | - | . | .
Clc1ccccc1N1CCN(c2ncnc3sc4c(c23)CCCC4)CC1 | - | - | - | - | . | .
COC(=O)/C(C#N)=C/c1cccc(OC(F)F)c1 | - | - | - | - | . | .
O=C(O)/C=C/c1cccc(-c2cnn3c(NCCc4ccccn4)ccnc23)c1 | - | - | 53 | - | - | -
Cc1ccc2c(c1)cc1c(=O)n(CC(=O)NCCCN3CCCCC3)nc(C)n12 | - | - | 63.2 | - | - | -
CCOC(=O)c1c(-c2ccccc2)csc1NC(=O)CCN1CCN(C)CC1 | - | - | - | - | . | .
CCOc1cc(CN2CCN(Cc3ccco3)CC2)ccc1OC | - | - | - | - | . | .
COc1ccc(C)cc1NC(=O)C(NCC(O)c1ccccc1)c1ccccc1 (stereo not given) | - | - | 84 | - | 30 | - | AS interf DR=-
Cc1nc(C)c(C(=O)Nc2ccc(C(N)=O)cc2)o1 | - | - | - | - | . | .
CCCCN(CCCC)C(=O)C1CCCN1S(=O)(=O)c1cccc2nsnc12 (stereo not given) | - | - | - | - | . | .
COc1ccc(CC(=O)Nc2cc(Nc3ccccc3-c3ncn[nH]3)ccn2)cc1 | - | - | - | - | . | .
COc1ccc(NC(=O)Cn2nnc(-c3ccccc3N)n2)cc1OC | - | - | 58.0 | - | - | -
CC1(C)CC2CC(C)(CN2CC(O)COc2ccccc2)C1 (stereo not given) | - | - | - | - | . | .
CCOC(=O)N1CCN(C(=O)C2CCN(c3nc4ccc(CC)cc4s3)CC2)CC1 | - | - | - | - | . | .
COc1ccc(C2(CCN)CCOC(C)(C)C2)cc1 (stereo not given) | - | - | - | - | . | .
CC[n+]1c(/C=C2\Sc3cc(NC(C)=O)ccc3N2C)ccc2ccccc21 | - | - | - | - | . | .
Cc1noc(C)c1C(=O)NC1=NCCS1 | - | - | 57 | - | - | -
COc1cccc(CNc2cccc(C)c2)c1OC | - | - | 78 | - | - | -
Cc1ccc(-n2ncc3c(SCC(N)=O)ncnc32)c(C)c1 | - | - | - | - | . | .
COC(=O)C(O)(c1ccc(N(C)S(=O)(=O)c2ccc(C)cc2)cc1)C(F)(F)F (stereo not given) | - | - | - | - | . | .
Cc1cc(NC(=O)C(C)NCc2cccs2)no1 (stereo not given) | - | - | 54 | - | - | -
CC(=O)c1cccc(NC(=S)NCCn2cc(Cl)cn2)c1 | - | - | 68 | - | - | -
SMILES | GPR151 ag | TEAD-YAP inh | MITF primary | FBW7 activator | MITF confirm | AS interf ctr | others
COc1ccc(C(=O)NCCc2nnc3n2CCN(Cc2ccc(N(C)C)cc2)CC3)cc1 | - | - | - | - | . | .
CCCN1CCCc2cc(CCNS(=O)(=O)c3cccs3)ccc21 | - | - | 58 | - | - | -
Cc1cccc(NCc2ccccc2O)c1C | - | - | - | - | . | .
COc1ccc(OC)c(CN2CCN(Cc3cccc(F)c3)CC2)c1 | - | - | 74.8 | - | - | -
O=C(Cn1nc2ccccc2n1)N/N=C/c1ccccc1F | - | - | 54 | - | - | -
CC(NCC(O)CO)c1ccc(-n2ccnc2)cc1 (stereo not given) | - | - | 81.3 | - | - | -
CC(=O)c1ccc(-c2ccc(/C=C/[N+](=O)[O-])o2)cc1 | - | - | 69 | - | 56 | 31
CCOc1ccc(C2Oc3c(cccc3OC)C=C2[N+](=O)[O-])cc1OCC (stereo not given) | - | - | - | - | . | .
CC(C)(C)n1nc2c(c1NC(=O)c1cccc(F)c1)CSC2 | - | - | - | - | . | .
COCCNCCOCCOc1c(C)cccc1C(C)(C)C | - | - | 61.3 | - | - | -
